# This is a sample that favours compounds with a hit; in the whole collection about 2.8% have one here.
# ATXN2 expr inh – inhibitors of ATXN2 expression; HEK-293 ATXN2-luciferase reporter, luminescence, 24 h; Potency, µM (top dose mostly 57 µM), inactives show at the top dose activity change, negative = inhibition, actives largely listed as inhibitors; hit rate 0.72% among 360,000; also: % is scaled to controls: 0 for no effect and ±100 for the full control effect; nearly all actives have a fitted effect of over 55% in size
#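 ATXN2-luciferase reporter cells (luciferase flanked by upstream and downstream ATXN2 gene portions) were treated 24 h at 37 °C with compounds at up to 57 uM. SteadyGlo luminescence gave expression; GF-AFC fluorescence gave viability.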
# HttQ103 aggreg – reduces HttQ103-GFP aggregates in PC12 cells | AID 1688 | PC12 HttQ103-GFP aggregates, Acumen cytometry, 40 h | hit rate 1.1% among 220,000 | Potency, µM (titrated, usually from 46.1 µM), inactives show at the top dose activity change, negative = inhibition, usual class: inhibitors; also: % is scaled to controls: 0 for no effect and ±100 for the full control effect; nearly all actives have a fitted effect of over 60% in size
#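 PC12 cells stably carrying ecdysone-inducible HTT exon 1 Q103–GFP were induced with tebufenozide (100 nM final) and treated with library compounds in titration. GFP aggregates in lysates were counted by laser scanning cytometry.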
# S2 tox – reduces viability in counter-screen for ATXN expression inhibitors; hit rate 0.49% among 400,000; AID 651635; Potency, µM (highest dose often 56.7 µM), hits mostly cytotoxic; S2 cells (HEK-293 line with an ATXN2-luciferase reporter) viability, CellTiter-Fluor protease fluorescence, 24 h; also: nearly all actives have a fitted effect of over 40% in size
# HTT cytoprotect – cytoprotection in Huntington HTT-Q103 PC12 cell model | Potency, µM (titrated, usually from 56.4 µM), for inactives: cytoprotection (ATP increase), actives largely listed as activators | PC12 HTT-Q103 induced, cytoprotection, ATP luminescence, 40 h | hit rate 0.14% among 230,000; also: % of control where 0% means no effect; nearly all actives have a fitted effect of over 45% in size
#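 Rat PC12, Q103 Htt exon1-GFP fusion, ecdysone promoter; tebufenozide inducer 100 nM final; compound titration; qHTS, 1500 cells/well; ATPlite luminescent read.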
# TGFb inhibitor – TGF-b pathway inhibition. HepG2 CAGA-GFP TGF-b/SMAD3 reporter, GFP fluorescence, 18 h; TGF-beta stimulated, 500 pg/mL final. Potency, µM (top dose mostly 46.1 µM), without a hit: at the highest dose activity, negative = inhibition, most hits filed as inhibitors. hit rate 1.2% among 410,000. AID 588855; also: % is scaled to controls: 0 for no effect and ±100 for the full control effect; nearly all actives have a fitted effect of over 65% in size
#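 Inhibition was scored as loss of TGF-beta-induced (500 pg/mL final, 18 hours, 37 degrees C) GFP in HEPG2 cells carrying a CAGA-GFP reporter, in DMEM with 1% FBS. Well GFP was summed per cell; Activity was normalised to unstimulated and stimulated DMSO wells, then concentration-response fitting.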
# HepG2 viability – kills HepG2 cells in TGF-b inhibitor counter-screen; hit rate 0.76% among 410,000; Potency, µM (top dose mostly 46.1 µM), for inactives: at the highest dose activity change, negative = cytotoxicity, hits mostly cytotoxic; HepG2 CAGA-GFP viability, ATP luminescence, 18 h; AID 588856
#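 CellTiter-Glo luminescence gave cytotoxicity after 18 hours at 37 degrees C. The cells were HepG2 CAGA-GFP in 1% FBS DMEM, stimulated with 500 pg/mL TGF-beta after compound addition. %Activity was normalised to no-cell wells (complete cell-killing) and DMSO (no toxicity), and curves were fitted and classified.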
# Starred values were filed as active, the others as inactive; i = inactive; ? = inconclusive; . = no result given; [ ] = dose if it differs, or a comment. Calls follow the shape of the dose curve; as a rule, active = well fitted curve in the direction sought with a large enough effect; inconclusive = small, poorly fitted or top-dose-only effect, or another doubt; inactive = no such curve, though single readings can be large; an effect the other way counts as inactive or inconclusive. Potency is read from the fitted curve at half-maximal effect.
SMILES,ATXN2 expr inh,HttQ103 aggreg,S2 tox,HTT cytoprotect,TGFb inhibitor,HepG2 viability
O=C(NCCCc1nc2ccccc2n1Cc1ccccc1Cl)C1CCCCC1,-15%,.,i,.,-13%,-8%
Cc1ccc(-c2cccc(C3CC=CC4C3C(=O)N(Cc3ccccc3)C4c3cc(C)ccc3F)c2)cc1 (stereo not drawn),12%,-10%[9.22 µM],i,-25%[10 µM],-23%,-4%
CCCCn1c(NC(=S)Nc2ccccc2)nc2ccccc21,-14%,-4%,i,?,13µM*,-19%
CCCCC[C@H](O)/C=C/[C@@H]1[C@@H](C/C=C\CCCC(=O)OC)[C@@H](O)C[C@H]1O,-2%,17%,i,.,-2%,-9%
COC(=O)[C@H]1[C@@H]2C[C@H]3c4[nH]c5ccccc5c4CCN3C[C@@H]2CC[C@@H]1O,.,.,.,-16%,.,.
COc1ccc2c(c1)CCc1c(C(=O)Nc3ccn(Cc4ccc(C)cc4)n3)noc1-2,10µM*,-7%,18µM*,-4%,-17%,-39%
COc1ccc(-c2ccc(C(C)=O)cc2)cc1C1C2C=CCCC2(C)C(=O)N1Cc1ccccc1 (stereo not drawn),.,.,.,.,-33%,-3%
CCC(C)N(CCNC(=O)c1ccc2c(c1)NC(=O)c1ccccc1S2)C1CCCCC1 (stereo not drawn),?,.,?,.,?,11µM*
CC(C)OCCCN1C(=O)c2[nH]nc(-c3ccccc3O)c2C1c1cccc(OCc2ccccc2)c1 (stereo not drawn),.,.,.,.,?,16µM*
O=C1c2ccccc2C(=O)c2cc(S(=O)(=O)Nc3ccccc3)ccc21,-20%,?,i,7%[10 µM],20µM*,-104%
CC1Cc2ccccc2N1S(=O)(=O)c1nnc(NC(=O)c2ccccc2)s1 (stereo not drawn),-17%,.,?,.,14µM*,-29%
C[C@H](N)C(=O)N[C@@H](C)C(=O)NC1[C@H]2CN(c3nc4c(cc3F)c(=O)c(C(=O)O)cn4-c3ccc(F)cc3F)C[C@@H]12 (stereo partly drawn),-2%,.,i,.,.,.
C#C[C@H](N)CCC(=O)O,.,.,.,-4%[1.9 µM],.,.
S=C(NCCC(c1ccccc1)c1ccccc1)Nc1ccc(Cl)cc1,?,?,?,-70%,20µM*,-50%
COc1ccc(NC(=O)N(C)[C@H]2C[C@H]3c4[nH]c5ccc(-c6cccc(C)c6)cc5c4CCN3C[C@H]2[C@H](C)O)cc1,25µM*,.,.,.,?,-121%
CCC(=O)OCCNc1cc(Sc2nccn2C)c2nonc2c1[N+](=O)[O-],?,7.1µM*,.,-96%[10 µM],11µM*,-124%
CCCCCCCCCCCCCCCCOC(=O)N1CCN(/[N+]([O-])=N/Oc2ccc([N+](=O)[O-])cc2[N+](C)=O)CC1,.,.,.,.,-3%,2%
Cc1csc(NC(=O)C2CCCN(S(=O)(=O)c3ccc(Br)s3)C2)n1 (stereo not drawn),-18%,?,i,-7%[10 µM],18µM*,5%
CCN(CC)CC(=O)c1c(C)n(C)c2ccc(OC)cc12,.,.,.,.,4%,-4%
O=C1c2cccc(OCc3ccc(F)cc3)c2CCN1Cc1ccccc1,-18%,8%,i,4%[10 µM],18µM*,-36%
COC(=O)C1=C(C(=O)OC)[C@@H]2Nc3ccccc3[C@@]23C[C@@H](C(=O)OC)N(S(=O)(=O)c2ccc(OC)cc2)C3=N1,.,.,.,11%[10 µM],.,.
COc1cc(/C=C2\OC(=O)c3c(OC)cccc32)ccc1O,59%,-4%,i,-68%,-3%,2%
O=C(COc1ccccc1)NNc1c2ccccc2nc2ccccc12,?,-1%,?,-72%[10 µM],?,-40%
CNC(=O)c1cc(Oc2ccc(NC(=O)Nc3cc(C(C)(C)C)nn3-c3ccc4ncccc4c3)c(F)c2)ccn1,1.4µM*,.,.,.,.,.
CCOC(=O)c1c(CSc2ccc(CC)cc2)oc2ccc(O)c(CN(C)C)c12,16µM*,.,.,.,?,22µM*
CCc1cccc(Nc2cc(C)nc3nc(C)nn23)c1,-4%,35µM*,i,25%[10 µM],0%,-20%
O=C(N/C(=C/c1ccc([N+](=O)[O-])cc1)C(=O)N1CCCC1)c1ccccc1,11%,.,i,.,-1%,-9%
COc1ccccc1CN1CCC(n2cc(C(=O)N3CCCCC3)nn2)CC1,.,.,i,.,.,.
